Hit rate of the full screen: of about 330,000 compounds, about 1,900 (0.58%) were called active. Roughly 4% stayed inconclusive and do not appear here. Only a sample is shown. Measured potencies and affinities stand elsewhere. A number with no mark means an inactive call. Cut-off read from the data, not from the text of the source: inconclusive = inhibition above about 70% without an active follow-up result; inactive = below that.
experiment: M. tuberculosis growth inhibition, HTS (AID 449762);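 note: bacterial growth assessed after seven days of incubation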; settings: M. tuberculosis H37Rv growth inhibition, 7H9 media; at 25 µM; active compounds read high

SMILES | inhibition [%]
COc1ccccc1OCC(=O)Nc1ccc(S(=O)(=O)N2CCOCC2)cc1 | -3.94
CCCCn1c(=O)[nH]c(=O)c2c1nc(-c1ccsc1)n2Cc1ccccc1 | 7.19
CC(C)c1nnc2n1N=C(c1ccc(Cl)cc1)CS2 | 45.3
CCC(=O)Nc1ccc(C2=Nn3c(nnc3C(C)C)SC2)cc1 | 9.12
Cc1ccc(CN2CCSc3ccc(C(=O)NCC4CCCO4)cc32)cc1 (configuration not stated) | -1.08
Nc1ccc(Nc2ccc([N+](=O)[O-])cc2[N+](=O)[O-])cc1 | 4.35
Nc1cc([N+](=O)[O-])ccc1Nc1ccccc1 | 2.95
COc1ccc2sc(-c3ccc(S(C)(=O)=O)cc3)c(C(=O)NCCc3c[nH]c4ccccc34)c2c1 | 0.16
CN1C(=O)N(C)C(=O)C2(Cc3cc(N)ccc3N3CCN(c4ccccc4F)CC32)C1=O (configuration not stated) | -0.78
CN(C(=S)NC(=O)c1ccccc1)C1CCCCC1 | 60.5
Cc1ccc(C(=O)NC(=S)N(C)C2CCCCC2)cc1 | 62.7
O=C(NCc1ccc2c(c1)OCO2)C1CCC(CNS(=O)(=O)c2ccc(Cl)cc2)CC1 (configuration not stated) | -12
O=C(CN1C(=O)NC2(CCCC2)C1=O)N1CCN(S(=O)(=O)c2ccc(Cl)c(C(F)(F)F)c2)CC1 | -1.26
CC1CCCC(C)N1/N=C/c1cccc(Br)c1 (configuration not stated) | 2.02
Brc1ccc2[nH]cc(/C=N/N3CCCCC3)c2c1 | -3.65
CCCCNS(=O)(=O)c1ccc(OC)c2ncccc12 | -7.49
COc1cc(NC(=O)c2ccc3snnc3c2)cc(OC)c1 | -2.63
C[C@H](NC(=O)c1cc2c(cn1)[nH]c1ccccc12)C(=O)O | 61.1
COC(=O)[C@H](C)NC(=O)c1cc2c(cn1)[nH]c1ccccc12 | 25.1
Cc1cc(C)c2nc(-c3ccccn3)cc(C(=O)NCCc3ccc(S(N)(=O)=O)cc3)c2c1 | 2.93
O=C(CSC1=NC(=O)C(c2ccccc2)C(=O)N1)Nc1cccc(Cl)c1 (configuration not stated) | -1.6
NS(=O)(=O)c1ccc(NC(=O)CSC2=NC(=O)C(c3ccccc3)C(=O)N2)cc1 (configuration not stated) | -4.16
CC1CC(NC(=O)CC#N)CC(C)(C)C1 (configuration not stated) | -2.07

SMILES | inhibition [%]
CCNC(=O)CC1C(=O)N(c2ccc(C)cc2)C(=O)N1CCc1sccc1C (configuration not stated) | -0.52
COc1ccc(OC)c(N(CC(=O)Nc2ccccc2)S(=O)(=O)c2ccccc2)c1 | -0.48
CC1(C(=O)O)CCCC2(C)c3cc(O)ccc3CCC12 (configuration not stated) | -4.51
CC(C)(O)c1ccc2c(c1)CCC1C(C)(C(=O)O)CCCC21C (configuration not stated) | -2.51
Cc1cc(CN(C)C(=O)C2CCC(=O)N(CCc3ccccc3)C2)n[nH]1 (configuration not stated) | 8.05
CC(=O)Nc1ccc(SC(C)C(=O)NC(N)=O)cc1 (configuration not stated) | -6.23
NC1=NC[C@H](Cc2ccc(O)cc2)N1CCc1cccc(F)c1 | -2.28
NC1=NC[C@@H](Cc2ccc(O)cc2)N1CCc1cccc2ccccc12 | 7.62
Cc1cc(=O)oc2cc(OCC(=O)N3CCCC3)ccc12 | -4.87
COc1ccccc1CCC(=O)NNC(=O)c1cccs1 | -0.29
CCCCCCCCCCOC(=O)Cn1c(COc2ccccc2)[n+](C)c2ccccc21 | 49.6
CCCCCCCCCCOC(=O)Cn1c(COc2ccccc2OC)[n+](C)c2ccccc21 | 54.7
COc1ccc([C@H]2CC(=O)C=C(c3ccc(Br)c4ccccc34)C2)cc1 | 67.8
COc1ccc([C@H]2CC(=O)C=C(c3cc4ccccc4c4ccccc34)C2)cc1 | -1.17
COc1ccc(-c2[nH]ncc2CN2CCCOc3c(cccc3OC)C2)c(OC)c1 | 9.33
O=C1CCCN1CCC(=O)N1CCCC(Nc2ccc(F)cc2)C1 (configuration not stated) | -9.8
OC(CN1CCN(c2ccccc2Cl)CC1)c1ccccc1 (configuration not stated) | 2.61
C/C(CC(=O)Nc1cc(Cl)ccc1C)=N\NC(N)=O | 4.8
CC(=O)Nc1ccc(NC(=O)C/C(C)=N/NC(N)=S)cc1 | 3.29
COc1ccc(C2(c3ccc(OC)cc3)NC(=O)N(CC(=O)Nc3ccc(C(=O)N(C)C)cc3)C2=O)cc1 | -1.84
CC(C)N=c1scc(-c2ccco2)n1/N=C/c1ccc(O)c(O)c1 | 9.93
CCN=c1scc(-c2ccco2)n1/N=C/c1ccc(O)cc1 | 28.5
COc1ccc(S(=O)(=O)Nc2ccccc2N2CCOCC2)cc1OC | 3.88

SMILES | inhibition [%]
CC(Nc1cc(C)cc(C)c1)=[N+](C)CCNS(=O)(=O)c1ccc(Cl)cc1 | -13.9
Cc1ccc(-c2nsc3c(N4CCC(C(N)=O)CC4)ncnc23)cc1 | -5.48
O=c1c(C=NCc2ccccc2)c(NCc2ccccc2)nc2ccccn12 | 11.6
COc1ccc(C(=O)N/C(N)=N/c2nc3ccccc3o2)cc1 | 43
COC(=O)CSc1nc2ccccc2o1 | 20
O=C(O)c1ccc(NS(=O)(=O)c2ccc3c(c2)OCCCO3)cc1 | 5.48
COc1ccc(N(CC(=O)NC2CCCCCC2)S(=O)(=O)c2ccccc2)cc1Cl | 11.1
O=[N+]([O-])c1ccc(Cl)c(-c2ccc(/C=N/n3cnnc3)o2)c1 | -1.71
O=[N+]([O-])c1cc(-c2ccc(/C=N/n3cnnc3)o2)ccc1Cl | 16.1
C/C=C1\COC(C(=O)NCCCN2CCCC2=O)(C(F)(F)F)C=C1C=C(C)C (configuration not stated) | 2.64
CN(C(=O)CSC1=Nc2ccccc2C2=NC(c3ccccc3)C(=O)N12)C1CCCCC1 (configuration not stated) | -5.75
NC(=O)CSC1=Nc2ccccc2C2=NC(c3ccccc3)C(=O)N12 (configuration not stated) | 4.02
CCOC(=O)Cn1c(-c2ccccc2)cc(SC)c(C#N)c1=O | 13.1
CCn1c(-c2ccccc2)ccc(C#N)c1=O | -2.43
CCOC(=O)Cn1nnc(-c2ccccc2)n1 | -9.53
NC(=O)Cn1nc(-c2ccccc2)nc1-c1ccccc1 | -2.98
COc1cc2cnc(-c3ccccc3)cc2cc1OC | 61.6
CN(C)/C=N/NC(=O)c1ccc(Cl)cc1 | -3.16
O=C(CCCCCn1nnc2ccccc2c1=O)Nc1ccccc1F | -1.21
COc1ccc(CNC(=O)CN(Cc2ccc(Cl)cc2)S(=O)(=O)c2ccccc2)cc1 | -11.8
CC(=O)Nc1cc(-c2nn(C)c(=O)c3ccccc23)ccc1N1CCCCC1 | 5.24
CCC(=O)Nc1cc(-c2nn(C)c(=O)c3ccccc23)ccc1N1CCCCC1 | -0.54
CC(=Nc1ccc2c(c1)CCC2)c1c(O)n(-c2ccccc2)c(=O)[nH]c1=O | 0.86

SMILES | inhibition [%]
Cc1cccc(CS(=O)(=O)Cc2ccc(C(=O)NCCCN3CCOCC3)o2)c1 | -7.1
Cc1ccc(NC(=O)COC(=O)C(NS(=O)(=O)c2ccc(Cl)cc2)C(C)O)cc1 (configuration not stated) | -2.52
COc1cc(Cl)c(C)cc1NC(=O)COC(=O)C(NS(=O)(=O)c1ccc(Cl)cc1)C(C)O (configuration not stated) | -9.26
OCC(CBr)(CBr)CBr | -6.91
CCC1=NC(c2ccc(OC)cc2)N(O)C1(C)C (configuration not stated) | -1.62
CC(O)(CS(=O)(=O)Cc1ccccc1)C(=O)Nc1cccc(C(F)(F)F)c1 (configuration not stated) | 8.28
Cc1[nH]c2ccccc2c1/C=N/Nc1nc(Nc2ccc(F)cc2)nc(N2CCOCC2)n1 | 62.1
C(=N\Nc1nc(Nc2ccccc2)nc(N2CCOCC2)n1)/c1c[nH]c2ccccc12 | 41.1
Cc1ccc(C)c(S(=O)(=O)N2CCC(c3nc4c(nnn4Cc4ccc(F)cc4)c(=O)[nH]3)CC2)c1 | 7.99
O=c1[nH]c(C2CCN(S(=O)(=O)c3ccc4c(c3)OCCO4)CC2)nc2c1nnn2Cc1ccc(F)cc1 | 37.9
Cn1c(CC(=O)Nc2ccc(F)cc2)c(Sc2ccccc2)c2ccccc21 | 3.85
NC(=O)C1CCCN(C(=S)NCc2ccc3c(c2)OCO3)C1 (configuration not stated) | -1.44
CCOc1cc(/C=C/C(=O)OCC(=O)NCC2CCCO2)cc(Cl)c1OC (configuration not stated) | 1.07
O=C(c1ccc(Cl)cc1)N1CCCC(c2ccccc2)=N1 | 2.03
O=C(C1CC1)N1N=C(c2ccc(Cl)cc2)CC1(O)C(F)(F)F (configuration not stated) | 49
CCN(CCO)C(=S)Nc1cc(S(=O)(=O)N(C)C)ccc1C | -0.4
CCOC(=O)c1[nH]c(C)c(C(=O)N2CCN(c3ccc(OC)cc3)CC2)c1C | -0.98
CCOC(=O)c1c(C)[nH]c(C(=O)N2CCN(c3ccc(OC)cc3)CC2)c1C | 53.5
C[C@H](CO)N1C[C@H](C)[C@H](CN(C)Cc2ccncc2)Oc2ccc(NC(=O)Nc3ccc(C(F)(F)F)cc3)cc2CC1=O | 62.2
C=CCNC(=O)c1ccc(-c2nc(-c3ccccc3)cs2)cc1 | 1.66
CN(C)CCCNC(=O)c1ccc(-c2ccccc2)cc1 | -5.39
O=C(NN=C1CCCC1)c1cccc(O)c1 | -8.1
CCCNC(=O)CSc1n[nH]c(=O)n1CCc1ccccc1 | 7.69

From PubChem BioAssay AID449762 (Southern Research Specialized Biocontainment Screening …, 2010)
